Measured values reported in PubChem BioAssay (EPA / NIEHS).
Activity calls are given as the source filed them. The calls were made as follows: active = hit-call score of the fitted dose curve at least 0.9, where 1 is the maximum; inactive = score below 0.9.

Legend:
[1] = APR_HepG2_NuclearSize_72hr: Apredica 72-hour HepG2 Assay for Nuclear Size (AID 2282925); settings: high-content imaging, actives raise or lower the signal
Summary of the method: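 Compounds (0.39–200 uM, final DMSO 0.5%) were applied to HepG2 for 72 hr. Cells were then formaldehyde-fixed, permeabilized and labelled with Hoechst 33342. Nuclear diameter was quantified from six images per well.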

[2] = ATG_CRE_CIS: Attagene CIS-FACTORIAL HepG2 Assay for human cAMP Responsive Element (CRE) binding protein 3 (AID 2282926); settings: HepG2 CRE cis-reporter, Attagene multiplexed mRNA; actives raise or lower the signal
Summary of the method: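 Assay format: transient reporter transfection of HepG2, 24 h treatment, total RNA isolation with DNase I step. Reporter abundance read by fluorescence after PCR and capillary separation; DMSO-normalised gain or loss fitting.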

[3] = target: CCAAT/enhancer-binding protein beta (Homo sapiens) (UniProt P17676); experiment: ATG_C_EBP_CIS: Attagene CIS-FACTORIAL HepG2 Assay for human CCAAT/Enhancer Binding Protein (C/EBP) beta (AID 2282927); settings: HepG2 Attagene cis-factorial transcription factor reporter; actives raise or lower the signal
Summary of the method: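 RT-PCR/capillary electrophoresis fluorescence of reporter mRNA, 24 h post-dose, in HepG2 cells carrying transfected cis-promoter reporter units. Bidirectional curve fitting against DMSO baseline captures gain or loss of signal.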

[4] = ATG_CMV_CIS: Attagene CIS-FACTORIAL HepG2 Assay for human CMV (Internal Marker) (AID 2282928); settings: HepG2 CMV promoter reporter, transcription factor profiling; actives raise or lower the signal;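 also: endpoint acts as a background internal control marker rather than a target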
Summary of the method: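 24 h chemical treatment, HepG2 with transient multi-reporter transfection; RNA → oligo(dT) RT → PCR → 6-FAM extension → HpaI digest → CE fluorescence. Bidirectional fit, DMSO negative control.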

[5] = ATG_DR4_LXR_CIS: Attagene CIS-FACTORIAL HepG2 Assay for human Liver X Receptor (LXR), DR4 submotif (AID 2282929); settings: HepG2 Attagene DR4 cis-reporter, mRNA transcription; actives raise or lower the signal
Summary of the method: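 DR4 cis-reporter in HepG2, 24 h exposure. Detection: RT-PCR, 6-FAM labelling, CE fragment analysis. Endpoint fitted bidirectionally, DMSO = baseline.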

[6] = target: Aryl hydrocarbon receptor (Homo sapiens) (UniProt P35869); experiment: ATG_Ahr_CIS: Attagene CIS-FACTORIAL HepG2 Assay for human Aryl Hydrocarbon Receptor (Ahr) (AID 2282930); settings: HepG2 AhR cis-factorial reporter transcription; actives raise or lower the signal
Summary of the method: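 HepG2 cells transiently transfected with cis-element-driven multiplexed reporter transcription units; endogenous transcription factor activity measured as reporter mRNA 24 h after dosing. RT-PCR, 6-FAM labelling, HpaI digestion, capillary electrophoresis; bidirectional fitting versus DMSO baseline.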

[7] = ATG_AP_1_CIS: Attagene CIS-FACTORIAL HepG2 Assay for human Activator Protein 1 (AP-1) (AID 2282931); settings: HepG2 Attagene cis-factorial AP-1 reporter mRNA; actives raise or lower the signal
Summary of the method: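 Cis-regulated reporter units transiently expressed in HepG2 report endogenous transcription-factor activity. Signal: reporter mRNA at 24 h, via RT-PCR and fluorescent capillary electrophoresis. Endpoint derived by bidirectional fitting, DMSO as negative control.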

[8] = ATG_AP_2_CIS: Attagene CIS-FACTORIAL HepG2 Assay for human Activator Protein 2 (AP-2) (AID 2282932); settings: HepG2 AP-2 cis-reporter, Attagene transcription factor profiling; actives raise or lower the signal
Summary of the method: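 Assay in transfected HepG2 with promoter-regulated reporters, 24 h incubation after dosing. Signal is reporter mRNA fluorescence (RT-PCR, capillary electrophoresis), analysed for both increases and decreases relative to DMSO controls.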

[9] = ATG_BRE_CIS: Attagene CIS-FACTORIAL HepG2 Assay for human Bone Morphogenetic Protein (BMP) Response Element (BRE) (AID 2282933); settings: HepG2 BMP response element reporter, Attagene transcription factor profiling; actives raise or lower the signal
Summary of the method: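 Transient MRTU transfection of human HepG2 liver cells; 24 h compound treatment; total RNA isolated, reverse-transcribed, PCR-amplified, 6-FAM labelled, HpaI-cut, capillary electrophoresis. DMSO = negative control/baseline, bidirectional fit.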

[10] = target: Retinoic acid receptor alpha (Homo sapiens) (UniProt P10276); experiment: ATG_DR5_RAR_CIS: Attagene CIS-FACTORIAL HepG2 Assay for human Retinoic Acid Receptor Alpha (RARE), DR5 submotif (AID 2282934); settings: HepG2 Attagene cis-factorial RARE DR5 reporter, mRNA; actives raise or lower the signal;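 as to AC50: reporter responds to endogenous RAR alpha beta and gamma in HepG2 not RARA alone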
Summary of the method: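 HepG2 cells transiently transfected with multiplexed reporter units under cis (DR5 RARE) promoters, so endogenous transcription factor activity is measured. After 24 h compound exposure, reporter mRNA is quantified by RT-PCR with fluorescent labelling and capillary electrophoresis; bidirectional fitting versus DMSO.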

[11] = target: Transcription factor E2F1 (Homo sapiens) (UniProt Q01094); experiment: ATG_E2F_CIS: Attagene CIS-FACTORIAL HepG2 Assay for human E2F Transcription Factor 1 (AID 2282935); settings: HepG2 Attagene cis-reporter, E2F reporter RNA transcripts; actives raise or lower the signal
Summary of the method: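 In this cis-factorial format, endogenous factor activity drives transfected reporters in HepG2; transcripts collected at 24 h are quantified by fluorescence after RT-PCR and capillary separation.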

[12] = ATG_E_Box_CIS: Attagene CIS-FACTORIAL HepG2 Assay for human Enhancer Box (E-box) (AID 2282936); settings: HepG2 E-box cis-reporter transcription, actives raise or lower the signal
Summary of the method: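 Measured 24 h post-dosing in HepG2 cells transfected with multiple cis-regulated reporter units, signal being reporter mRNA induction detected by fluorescent RT-PCR with capillary electrophoresis; gain or loss fitted against DMSO.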

[13] = ATG_M_61_CIS: Attagene CIS-FACTORIAL HepG2 Assay for M61 Transcription Factor (Internal Marker) (AID 2282937); settings: HepG2 Attagene CIS-FACTORIAL M61 internal marker reporter; actives raise or lower the signal
Summary of the method: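 Background-control endpoint: HepG2 cells with cis-regulated reporter constructs, 24 h exposure, reporter mRNA detected via fluorescent primer extension and capillary electrophoresis; values from bidirectional fitting with DMSO baseline.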

[14] = ATG_EGR_CIS: Attagene CIS-FACTORIAL HepG2 Assay for human Early Growth Response 1 (EGR1) (AID 2282938); settings: HepG2 Attagene CIS-FACTORIAL EGR reporter mRNA; actives raise or lower the signal
Summary of the method: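 Endpoint derived by bidirectional fitting versus DMSO vehicle. Method: cis-promoter reporter units transfected into HepG2, 24 h dosing, RNA isolation, RT-PCR with 6-FAM primer extension and HpaI digestion, then capillary electrophoresis fluorescence detection.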

[15] = ATG_ERE_CIS: Attagene CIS-FACTORIAL HepG2 Assay for Estrogen Response Element (ERE) (AID 2282940); settings: HepG2 ERE cis-reporter, Attagene RNA transcript; actives raise or lower the signal
Summary of the method: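 Transient MRTU transfection of human HepG2; cis-element promoters; 24 h dosing; total RNA → RT (oligo dT) → PCR → 6-FAM primer extension → HpaI digest → CE fluorescence. Bidirectional fit, DMSO baseline.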

[16] = ATG_Ets_CIS: Attagene CIS-FACTORIAL HepG2 Assay for human Erythroblast Transformation Specific (ETS) (AID 2282941); settings: HepG2 ETS cis-reporter transcription, actives raise or lower the signal
Summary of the method: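 Cis-regulated reporter mRNA induction in HepG2 (transient transfection), 24 h exposure, RT-PCR plus capillary electrophoresis detection; DMSO serves as negative control and baseline.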

[17] = target: Hepatocyte nuclear factor 3-beta (Homo sapiens) (UniProt Q9Y261); experiment: ATG_FoxA2_CIS: Attagene CIS-FACTORIAL HepG2 Assay for human Forkhead box A2 (FOXA2) (AID 2282942); settings: HepG2 cis-reporter transcription factor activity, 24 h; actives raise or lower the signal
Summary of the method: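 Measured: reporter mRNA induction or loss in HepG2 transiently carrying multiple cis-regulated reporter units, 24 h after dosing. Quantified by RT-PCR plus capillary electrophoresis, normalised to DMSO.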

[18] = ATG_FoxO_CIS: Attagene CIS-FACTORIAL HepG2 Assay for human Forkhead box O (FoxO) (AID 2282943); settings: HepG2 Attagene cis-reporter, FoxO element, mRNA; actives raise or lower the signal
Summary of the method: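 HepG2 cells transiently transfected with cis-promoter-driven multiple reporter transcription units; 24 h after chemical dosing, reporter mRNA quantified by RT-PCR, fluorescent primer extension, HpaI digestion and capillary electrophoresis. Bidirectional fitting versus DMSO baseline.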

[19] = ATG_GATA_CIS: Attagene CIS-FACTORIAL HepG2 Assay for human GATA Binding Protein (AID 2282944); settings: HepG2 GATA cis-element reporter, Attagene multiplex mRNA; actives raise or lower the signal
Summary of the method: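 Transient MRTU transfection, HepG2, 24 h compound exposure. Total RNA → oligo(dT) RT → PCR → 6-FAM primer extension → HpaI cut → CE. Bidirectional fit vs DMSO.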

[20] = ATG_M_19_CIS: Attagene CIS-FACTORIAL HepG2 Assay for M19 Transcription Factor (Internal Marker) (AID 2282939); settings: HepG2 Attagene CIS-FACTORIAL M19 internal marker reporter; actives raise or lower the signal
Summary of the method: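 Transfect HepG2 with MRTU reporter library → dose chemical, 24 h → isolate total RNA, reverse-transcribe with oligo(dT) → PCR, 6-FAM label, HpaI cut (2 h, 37 C) → capillary electrophoresis. Bidirectional fit vs DMSO.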

Measured: AC50

Chain of CCAAT/enhancer-binding protein beta (Homo sapiens) (P17676 whole entry, looked up): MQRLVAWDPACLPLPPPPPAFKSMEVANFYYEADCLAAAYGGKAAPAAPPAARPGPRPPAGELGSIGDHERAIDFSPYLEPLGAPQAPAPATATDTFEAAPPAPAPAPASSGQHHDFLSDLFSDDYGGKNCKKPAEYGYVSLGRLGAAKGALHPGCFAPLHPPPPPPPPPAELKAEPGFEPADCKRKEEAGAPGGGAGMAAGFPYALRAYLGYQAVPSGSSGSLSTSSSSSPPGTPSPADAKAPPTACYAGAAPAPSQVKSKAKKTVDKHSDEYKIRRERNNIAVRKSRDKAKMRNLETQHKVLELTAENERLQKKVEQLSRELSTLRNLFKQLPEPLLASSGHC
Chain of Transcription factor E2F1 (Homo sapiens) (Q01094 whole entry, looked up): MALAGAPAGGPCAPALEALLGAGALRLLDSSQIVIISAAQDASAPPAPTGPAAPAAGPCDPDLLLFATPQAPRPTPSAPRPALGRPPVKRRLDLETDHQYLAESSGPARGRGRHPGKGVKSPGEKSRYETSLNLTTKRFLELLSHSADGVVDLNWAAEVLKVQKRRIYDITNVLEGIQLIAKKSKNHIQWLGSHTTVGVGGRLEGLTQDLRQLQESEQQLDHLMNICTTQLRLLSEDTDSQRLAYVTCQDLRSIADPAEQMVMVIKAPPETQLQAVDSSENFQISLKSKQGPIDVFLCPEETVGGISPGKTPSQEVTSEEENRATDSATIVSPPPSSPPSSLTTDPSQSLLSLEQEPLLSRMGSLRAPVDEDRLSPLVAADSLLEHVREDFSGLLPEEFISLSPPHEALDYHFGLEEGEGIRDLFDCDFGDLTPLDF
Chain of Retinoic acid receptor alpha (Homo sapiens) (P10276 whole entry, looked up): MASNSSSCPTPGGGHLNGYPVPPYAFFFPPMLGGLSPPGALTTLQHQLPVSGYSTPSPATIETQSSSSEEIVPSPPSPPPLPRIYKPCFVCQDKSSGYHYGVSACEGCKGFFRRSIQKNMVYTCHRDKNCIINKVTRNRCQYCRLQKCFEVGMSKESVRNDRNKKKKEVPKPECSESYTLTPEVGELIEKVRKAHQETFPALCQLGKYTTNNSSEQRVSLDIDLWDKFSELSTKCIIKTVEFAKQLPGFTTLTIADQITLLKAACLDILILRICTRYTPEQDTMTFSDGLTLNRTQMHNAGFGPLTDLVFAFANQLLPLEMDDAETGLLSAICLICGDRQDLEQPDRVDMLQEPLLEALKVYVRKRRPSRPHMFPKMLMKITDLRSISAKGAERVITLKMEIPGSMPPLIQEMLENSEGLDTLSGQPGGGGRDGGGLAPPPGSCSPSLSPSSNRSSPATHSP
Chain of Hepatocyte nuclear factor 3-beta (Homo sapiens) (Q9Y261 whole entry, looked up): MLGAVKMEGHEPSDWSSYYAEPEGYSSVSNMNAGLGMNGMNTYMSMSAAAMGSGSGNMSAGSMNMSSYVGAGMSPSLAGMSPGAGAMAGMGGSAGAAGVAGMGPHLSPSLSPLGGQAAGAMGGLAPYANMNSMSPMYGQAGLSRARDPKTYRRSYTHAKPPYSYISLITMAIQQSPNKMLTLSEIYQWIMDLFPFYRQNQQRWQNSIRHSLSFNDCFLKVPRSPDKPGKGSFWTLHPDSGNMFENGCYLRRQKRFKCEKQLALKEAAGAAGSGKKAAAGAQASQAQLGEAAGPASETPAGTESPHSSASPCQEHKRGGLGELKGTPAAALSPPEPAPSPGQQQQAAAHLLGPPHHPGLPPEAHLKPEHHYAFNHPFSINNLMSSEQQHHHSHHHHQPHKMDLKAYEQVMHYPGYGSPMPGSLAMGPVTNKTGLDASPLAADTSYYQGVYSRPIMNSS
Chain of Aryl hydrocarbon receptor (Homo sapiens) (P35869 whole entry, looked up): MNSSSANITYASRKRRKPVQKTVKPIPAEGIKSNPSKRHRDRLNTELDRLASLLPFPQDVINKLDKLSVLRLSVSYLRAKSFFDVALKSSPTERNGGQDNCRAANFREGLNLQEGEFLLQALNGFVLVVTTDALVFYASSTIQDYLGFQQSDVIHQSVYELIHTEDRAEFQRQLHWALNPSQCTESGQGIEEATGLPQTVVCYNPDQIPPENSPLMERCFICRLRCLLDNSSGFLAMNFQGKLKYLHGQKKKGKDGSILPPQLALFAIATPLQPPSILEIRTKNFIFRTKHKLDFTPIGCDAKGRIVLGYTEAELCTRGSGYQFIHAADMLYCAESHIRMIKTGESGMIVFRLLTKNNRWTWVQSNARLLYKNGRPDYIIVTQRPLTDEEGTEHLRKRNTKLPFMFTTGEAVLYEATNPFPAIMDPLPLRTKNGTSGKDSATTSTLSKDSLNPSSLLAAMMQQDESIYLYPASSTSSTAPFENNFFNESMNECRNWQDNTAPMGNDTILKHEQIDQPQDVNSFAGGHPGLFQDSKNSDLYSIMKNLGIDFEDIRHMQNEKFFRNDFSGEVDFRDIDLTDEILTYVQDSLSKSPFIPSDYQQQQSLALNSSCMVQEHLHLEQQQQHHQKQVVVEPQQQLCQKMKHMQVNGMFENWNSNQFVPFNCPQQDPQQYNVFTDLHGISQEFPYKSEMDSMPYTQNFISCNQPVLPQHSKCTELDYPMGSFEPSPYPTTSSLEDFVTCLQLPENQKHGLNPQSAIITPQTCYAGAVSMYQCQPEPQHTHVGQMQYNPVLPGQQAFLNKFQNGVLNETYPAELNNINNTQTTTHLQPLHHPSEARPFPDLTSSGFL

CCOC(=O)CCC(=O)OCC
active: [6] 75.7 µM
not listed: [20]
inactive: all other assays above

CC(=O)OCCOCCOCCOC(C)=O
inactive: all assays above

CCCCCCCCCCCC(=O)OC
not listed: [10]
inactive: all other assays above

CC(=O)Oc1ccccc1C(=O)O
active: [7] 61.1 µM
not listed: [4]
inactive: all other assays above

Cc1ccc(C(C)C)c(O)c1
not listed: [20]
inactive: all other assays above

CCCCCCCCCCCCCCCCCC(=O)O
active: [15] 2.75 µM
not listed: [4]
inactive: all other assays above

NS(=O)(=O)c1cc2c(cc1Cl)NCNS2(=O)=O
not listed: [10] | [20]
inactive: all other assays above

COc1cccc2c1C(=O)c1c(O)c3c(c(O)c1C2=O)C[C@@](O)(C(=O)CO)C[C@@H]3O[C@H]1C[C@H](N)[C@H](O)[C@H](C)O1
active: [5] 0.957 µM | [7] 2.15 µM | [8] 3.75 µM | [12] 1.85 µM | [14] 2.04 µM | [18] 543 nM
not listed: [4]
inactive: all other assays above

CCc1c(C(=O)NN2CCCCC2)nn(-c2ccc(Cl)cc2Cl)c1-c1ccc(Br)cc1
active: [4] 6.36 µM | [5] 1.91 µM | [7] 3.93 µM | [10] 2.16 µM | [14] 3.12 µM | [15] 6.06 µM
not listed: [20]
inactive: all other assays above

CC(C)(C)c1cc(O)c(C(C)(C)C)cc1O
active: [1] 26 µM | [2] 23 µM | [3] 89.1 µM | [5] 29.5 µM | [7] 31 µM | [9] 30.4 µM | [10] 57.1 µM | [14] 31.1 µM | [15] 31 µM
not listed: [4]
inactive: all other assays above

Cc1cc(NC(=O)C(=O)O)cc(C)c1Oc1ccc(O)c2c1CCC2
active: [5] 156 µM
not listed: [10]
inactive: all other assays above

CCCCCCCC=O
not listed: [10] | [20]
inactive: all other assays above

Cc1nc(-c2ccc3c(c2)CCN(CCC2CCC(NC(=O)/C=C/c4ccc(F)cc4)CC2)CC3)no1 (stereo not given)
not listed: [10]
inactive: all other assays above

COc1ccc2c(c1)c(CC(=O)O)c(C)n2C(=O)c1ccc(Cl)cc1
not listed: [4]
inactive: all other assays above
